According to the supplement of paper PMC8728848:
This is one part of a sample in which the strongest signals are shown more often than they occur.

Columns and labels:
Experiment in all cases: glycan array binding signal (z-score within array); higher = stronger binding
Conditions in all cases: glycan notation: IUPAC condensed, linker removed
[1] = target: GlcNAc(b1-3)Gal(b1-4)GlcNAc(b1-3)Gal(b1-4)GlcNAc(b1-2)Man(a1-3)[GlcNAc(b1-3)Gal(b1-4)GlcNAc(b1-3)Gal(b1-4)GlcNAc(b1-2)Man(a1-6)]Man(b1-4)GlcNAc(b1-4)[Fuc(a1-6)]GlcNAc
Method in brief: (§1)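 The binding signal is a Z-score computed within each array and averaged over linkers. Arrays of the same protein sequence at different concentrations or buffers were also averaged together. Data originate from 3228 arrays in the Consortium for Functional Glycomics database, kept only where the protein sequence was available.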

[2] = target: GlcNAc(b1-3)Gal(b1-4)GlcNAc(b1-3)Gal(b1-4)GlcNAc(b1-3)Gal(b1-4)GlcNAc(b1-2)Man(a1-3)[GlcNAc(b1-3)Gal(b1-4)GlcNAc(b1-3)Gal(b1-4)GlcNAc(b1-3)Gal(b1-4)GlcNAc(b1-2)Man(a1-6)]Man(b1-4)GlcNAc(b1-4)GlcNAc
Method in brief: as §1

[3] = target: GlcNAc(b1-3)Gal(b1-4)GlcNAc(b1-3)Gal(b1-4)GlcNAc(b1-3)Gal(b1-4)GlcNAc(b1-2)Man(a1-3)[GlcNAc(b1-3)Gal(b1-4)GlcNAc(b1-3)Gal(b1-4)GlcNAc(b1-3)Gal(b1-4)GlcNAc(b1-2)Man(a1-6)]Man(b1-4)GlcNAc(b1-4)[Fuc(a1-6)]GlcNAc
Method in brief: as §1

[4] = target: GlcNAc(b1-3)Gal(b1-4)GlcNAc(b1-3)Gal(b1-4)GlcNAc(b1-3)Gal(b1-4)GlcNAc(b1-3)Gal(b1-4)GlcNAc(b1-2)Man(a1-3)[GlcNAc(b1-3)Gal(b1-4)GlcNAc(b1-3)Gal(b1-4)GlcNAc(b1-3)Gal(b1-4)GlcNAc(b1-3)Gal(b1-4)GlcNAc(b1-2)Man(a1-6)]Man(b1-4)GlcNAc(b1-4)GlcNAc
Method in brief: as §1

[5] = target: GlcNAc(b1-3)Gal(b1-4)GlcNAc(b1-3)Gal(b1-4)GlcNAc(b1-3)Gal(b1-4)GlcNAc(b1-3)Gal(b1-4)GlcNAc(b1-2)Man(a1-3)[GlcNAc(b1-3)Gal(b1-4)GlcNAc(b1-3)Gal(b1-4)GlcNAc(b1-3)Gal(b1-4)GlcNAc(b1-3)Gal(b1-4)GlcNAc(b1-2)Man(a1-6)]Man(b1-4)GlcNAc(b1-4)[Fuc(a1-6)]GlcNAc
Method in brief: as §1

[6] = target: GlcNAc(b1-3)Gal(b1-4)GlcNAc(b1-3)Gal(b1-4)GlcNAc(b1-3)Gal(b1-4)GlcNAc(b1-3)Gal(b1-4)GlcNAc(b1-2)[GlcNAc(b1-3)Gal(b1-4)GlcNAc(b1-3)Gal(b1-4)GlcNAc(b1-3)Gal(b1-4)GlcNAc(b1-3)Gal(b1-4)GlcNAc(b1-6)]Man(a1-6)[GlcNAc(b1-3)Gal(b1-4)GlcNAc(b1-3)Gal(b1-4)GlcNAc(b1-3)Gal(b1-4)GlcNAc(b1-3)Gal(b1-4)GlcNAc(b1-2)Man(a1-3)]Man(b1-4)GlcNAc(b1-4)[Fuc(a1-6)]GlcNAc
Method in brief: as §1

[7] = target: GlcNAc(b1-3)Gal(b1-4)GlcNAc(b1-3)[GlcNAc(b1-3)Gal(b1-4)GlcNAc(b1-3)]GalNAc
Method in brief: as §1

[8] = target: GlcNAc(b1-3)Gal(b1-4)GlcNAc(b1-6)[Gal(b1-3)]GalNAc
Method in brief: as §1

[9] = target: GlcNAc(b1-4)Gal(b1-4)GlcNAc
Method in brief: as §1

[10] = target: GlcNAc(b1-6)Gal(b1-4)GlcNAc
Method in brief: as §1

[11] = target: GlcNAc(b1-6)GalNAc
Method in brief: as §1

[12] = target: Man(a1-2)Man(a1-3)[Man(a1-6)]Man(a1-6)[Man(a1-2)Man(a1-3)]Man(b1-4)GlcNAc(b1-4)GlcNAc
Method in brief: as §1

[13] = target: Man(a1-3)[Man(a1-6)]Man(b1-4)GlcNAc(b1-4)GlcNAc
Method in brief: as §1

[14] = target: Man(a1-3)[Man(a1-6)]Man(b1-4)GlcNAc(b1-4)[Fuc(a1-6)]GlcNAc
Method in brief: as §1

[15] = target: Neu5Ac(a2-3)Gal(b1-3)[Fuc(a1-4)]GlcNAc
Method in brief: as §1

[16] = target: Neu5Ac(a2-3)Gal(b1-3)[GlcNAc(b1-6)]GalNAc
Method in brief: as §1

[17] = target: Neu5Ac(a2-3)Gal(b1-4)GlcNAc(b1-2)Man(a1-3)[Neu5Ac(a2-3)Gal(b1-4)GlcNAc(b1-2)Man(a1-6)]Man(b1-4)GlcNAc(b1-4)[Fuc(a1-6)]GlcNAc
Method in brief: as §1

[18] = target: Neu5Ac(a2-3)Gal(b1-4)GlcNAc(b1-2)[Neu5Ac(a2-3)Gal(b1-4)GlcNAc(b1-4)]Man(a1-3)[GlcNAc(b1-4)][Neu5Ac(a2-3)Gal(b1-4)GlcNAc(b1-4)Man(a1-6)]Man(b1-4)GlcNAc(b1-4)GlcNAc
Method in brief: as §1

[19] = target: Neu5Ac(a2-3)Gal(b1-4)GlcNAc(b1-3)Gal(b1-4)GlcNAc
Method in brief: as §1

[20] = target: Neu5Ac(a2-3)Gal(b1-4)GlcNAc(b1-3)Gal(b1-4)GlcNAc(b1-2)Man(a1-3)[Neu5Ac(a2-3)Gal(b1-4)GlcNAc(b1-3)Gal(b1-4)GlcNAc(b1-2)Man(a1-6)]Man(b1-4)GlcNAc(b1-4)GlcNAc
Method in brief: as §1

[21] = target: Neu5Ac(a2-3)GalNAc(b1-4)GlcNAc
Method in brief: as §1

[22] = target: Neu5Ac(a2-6)Gal(b1-4)GlcNAc(b1-2)Man(a1-3)Man(b1-4)GlcNAc(b1-4)GlcNAc
Method in brief: as §1

[23] = target: Neu5Ac(a2-6)Gal(b1-4)GlcNAc(b1-2)Man(a1-3)[Neu5Ac(a2-3)Gal(b1-4)GlcNAc(b1-2)Man(a1-6)]Man(b1-4)GlcNAc(b1-4)GlcNAc
Method in brief: as §1

[24] = target: Neu5Ac(a2-6)Gal(b1-4)GlcNAc(b1-2)Man(a1-6)[GlcNAc(b1-2)Man(a1-3)]Man(b1-4)GlcNAc(b1-4)GlcNAc
Method in brief: as §1

[25] = target: Neu5Ac(a2-8)Neu5Ac(a2-3)Gal(b1-4)Glc
Method in brief: as §1

[26] = target: Neu5Gc(a2-3)Gal(b1-3)GlcNAc
Method in brief: as §1

[27] = target: Neu5Gc(a2-3)Gal(b1-4)GlcNAc
Method in brief: as §1

[28] = target: Neu5Gc(a2-8)Neu5Gc(a2-6)Gal(b1-4)GlcNAc
Method in brief: as §1

B1: PpFlo2 (Pichia pastoris) (protein)
chain: MGSSHHHHHHSSGLVPRGSHMDDSGNGDNSDTAYGCDITTNAVDGFDATIYQYNANDLRLIRDPTFMSTGYLGRNVLNKISGVTVPGFNIWNPSSRTATVYGVKNVNYYNMVLELKGYFKADVSGDYKLTLSHIDDSSMLFFGKETAFKCCDAGSIPLNEAPTDYSLFTIKPSNQVNSEVISATQYLEAGKYYPVRIVFVNALERARFDFKLTIPSGAVLDDFQNYIYQFGDLDENSCHE
Question: How did the “glycan array binding signal (z-score)” value [1] turn out when B1 was run?
Answer: The value was 6.15.

Question: And the “glycan array binding signal (z-score)” value [2]?
Answer: The value was 4.24.

Question: And the “glycan array binding signal (z-score)” value [3]?
Answer: Its value is 7.22.

Question: And the “glycan array binding signal (z-score)” value [4]?
Answer: Its value is 7.34.

Question: And the “glycan array binding signal (z-score)” value [5]?
Answer: The value was 7.63.

Question: What about the “glycan array binding signal (z-score)” value [6] of the same binder?
Answer: The value was 4.18.

Question: What about the “glycan array binding signal (z-score)” value [7] of the same binder?
Answer: Its value is 4.33.

Question: What about the “glycan array binding signal (z-score)” value [8] of the same binder?
Answer: Its value is 2.11.

Question: What about the “glycan array binding signal (z-score)” value [9] of the same binder?
Answer: The value was 0.414.

Question: And the “glycan array binding signal (z-score)” value [10]?
Answer: Its value is 0.578.

Question: What about the “glycan array binding signal (z-score)” value [11] of the same binder?
Answer: The value was 0.967.

Question: And the “glycan array binding signal (z-score)” value [12]?
Answer: Its value is -0.276.

Question: And the “glycan array binding signal (z-score)” value [13]?
Answer: Its value is 0.074.

Question: What about the “glycan array binding signal (z-score)” value [14] of the same binder?
Answer: Its value is -0.248.

Question: And the “glycan array binding signal (z-score)” value [15]?
Answer: The value was -0.304.

Question: And the “glycan array binding signal (z-score)” value [16]?
Answer: Its value is 0.351.

Question: And the “glycan array binding signal (z-score)” value [17]?
Answer: The value was -0.271.

Question: And the “glycan array binding signal (z-score)” value [18]?
Answer: The value was -0.271.

Question: What about the “glycan array binding signal (z-score)” value [19] of the same binder?
Answer: Its value is -0.293.

Question: What about the “glycan array binding signal (z-score)” value [20] of the same binder?
Answer: Its value is -0.239.

Question: And the “glycan array binding signal (z-score)” value [21]?
Answer: Its value is -0.302.

Question: What about the “glycan array binding signal (z-score)” value [22] of the same binder?
Answer: The value was -0.293.

Question: And the “glycan array binding signal (z-score)” value [23]?
Answer: Its value is -0.271.

Question: What about the “glycan array binding signal (z-score)” value [24] of the same binder?
Answer: Its value is 2.77.

Question: What about the “glycan array binding signal (z-score)” value [25] of the same binder?
Answer: Its value is -0.301.

Question: What about the “glycan array binding signal (z-score)” value [26] of the same binder?
Answer: The value was -0.301.

Question: What about the “glycan array binding signal (z-score)” value [27] of the same binder?
Answer: Its value is -0.299.

Question: And the “glycan array binding signal (z-score)” value [28]?
Answer: The value was -0.273.
